# About 83,000 compounds went through this panel and 20% of them were active in at least one assay; those are over-represented in the sample as a whole.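 Results are percent growth after 48 hours of single-concentration exposure. 100 means growth as in untreated cells, lower positive values show inhibition; negative values down to -100 show cell death.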 Active and inactive are the calls of the source. Rule for the calls: active = growth percent below 10; inactive = the rest.
# Tested on: SF-539 CNS
# Experiment: NCI-60 one-dose screen, 48 h (100 = growth as untreated, 0 = no growth, -100 = all killed)
# Conditions: 10 µM unless noted
row,SMILES,growth
1,C=C1C(=O)O[C@@H]2C3C(=C(C)CC[C@@H]12)CC1O[C@]13C (stereo partly specified),82.3% [6.75 µM] (inactive)
2,COc1cccc(CNc2c3ccccc3nc3ccccc23)c1OC,18.9% (inactive)
3,Nc1c(Cl)cc(/C=C2\C=Cc3ccccc32)cc1Cl,97.5% (inactive)
4,CSc1ccc2c3c(n(C[C@H](O)CO)c(=O)c2c1)-c1ccccc1C3=O,10.3% (inactive)
5,COc1cc(-c2ccc[nH]2)[nH]c1/C=C1\N=C(C)C(CC(=O)OCC(C)(C)C)=C1C,-69.3% (active)
6,Brc1ccc(Nc2nc(Nc3cnc4ccccc4c3)c3[nH]cnc3n2)cc1,87.4% (inactive)
7,CS(=O)(=O)Nc1cc(-c2ccc3ncnc(Nc4ccc(F)c(Cl)c4)c3c2)ccc1Cl,52.1% (inactive)
8,CSc1ccc2c3c(n(CCCn4ccnc4)c(=O)c2c1)-c1ccccc1C3=O,4.89% (active)
9,O=C(/C=C/c1cn(-c2ccccc2)nc1-c1ccccc1)CCC(=O)NO,113% (inactive)
10,O=C(/C=C/c1ccccc1)c1cccc2ccccc12,51.2% (inactive)
11,CCOC(=O)/C=C1\S/C(=N\Nc2cc(=O)[nH]c3ccc(Br)cc23)N(c2ccccc2)C1=O,80.8% (inactive)
12,CC(=O)c1ccc(-n2cc(CN3CCN(c4cc5c(cc4F)c(=O)c(C(=O)O)cn5C4CC4)CC3)nn2)cc1,92.6% (inactive)
13,CS(=O)(=O)Nc1cc(-c2ccc3ncnc(Nc4ccc(OCc5ccccn5)c(Cl)c4)c3c2)cnc1Cl,-11.7% (active)
14,COc1ccc2c(c1)c(-c1nc(-c3ccc4ccccc4c3)cs1)cn2C,89% (inactive)
15,CCOC(=O)c1c(C)nc2ccccc2c1/C=C/c1ccc(F)cc1,81% (inactive)
16,CC1(C)N=C(N)N=C(N)N1c1ccc(S(=O)(=O)Nc2nccs2)cc1,95.1% (inactive)
17,COC(=O)c1sccc1-c1cc(O)c(C(=O)Nc2ccccc2)s1,98.8% (inactive)
18,CCOC(=O)NC(=S)n1oc(=O)c2ccccc21,95.6% (inactive)
19,O=C1CCC(C(=O)N/N=C/c2cc(F)ccc2F)N1 (stereo unspecified),101% (inactive)
20,COc1ccccc1/C=C/C(=O)Nc1ccc(F)cc1,101% (inactive)
21,COc1ccc(/C=N/Nc2c3ccccc3nc3ccccc23)cc1,95.4% (inactive)
22,O=[N+]([O-])c1ccccc1Sc1ccccc1[N+](=O)[O-],94.8% (inactive)
23,C[C@@H]1CN(c2cnc(C(=O)Nc3cc(F)cc4cccnc34)cn2)C[C@H](C)N1,94.7% (inactive)
24,CC1(C)CC[C@]23CC[C@]4(C)[C@H](CC[C@@H]5[C@@]6(C)C/C(=C/O)C(=O)C(C)(C)[C@@H]6CC[C@]54C)[C@H]2[C@H]1OC3,101% (inactive)
25,c1cc(OCCCCCOc2cccc(-c3nc4ccccc4[nH]3)c2)cc(-c2nc3ccccc3[nH]2)c1,28.3% (inactive)
26,O=CN1N=C(c2cccc(Nc3ccnc4cc(Cl)ccc34)c2)CC1c1ccc(Cl)cc1 (stereo unspecified),19.2% (inactive)
27,COc1ccc(/C=C2\c3cc(OC)c(OC)c(OC)c3CC[C@@H]2O)cc1F,1.44% (active)

# Tested on: UACC-257 melanoma
# Experiment: as above
# Conditions: 10 µM unless noted
row,SMILES,growth
1,C[C@H](c1nc2ccc(C#N)cc2[nH]1)[C@H]1CC[C@H]2[C@@H]3CCC4=CC(=O)CC[C@]4(C)[C@H]3CC[C@]12C,68.2% (inactive)
2,O=c1cc(C(F)(F)F)c2cc(-c3cc4ccccc4c(=O)o3)c(O)cc2o1,70.6% (inactive)
3,Nc1ccc(-c2ccncc2)cc1NC(=O)N1CCCC1,59.7% (inactive)
4,COc1cccc(-c2cn3nc(-c4cn(C)c5ccccc45)sc3n2)c1,97.5% (inactive)
5,CC(C)(C)c1ccc(S(=O)(=O)Oc2ccc(-c3sc4cc(OS(=O)(=O)c5ccc(C(C)(C)C)cc5)ccc4c3C(=O)c3ccc(OCCN4CCCCC4)cc3)cc2)cc1,106% (inactive)
6,CCN(CC)CCn1c2ccc(OC)cc2c2sc3cc(O)ccc3c(=O)c21,78.4% (inactive)
7,C=C1C(=O)O[C@H]2[C@H]1CC/C(COC(=O)NCc1ccc(Cn3c(=O)sn(-c4ccc(I)cc4)c3=O)cc1)=C\CC[C@@]1(C)O[C@@H]21,75.7% (inactive)
8,O=C(Nc1nc(Cl)nc(Nc2ccc(N3CCOCC3=O)cc2)n1)c1ccc(Cl)s1,72.2% (inactive)
9,COc1cc(OC)c2c(=O)c3c(CC=C(C)C)cc(OC)c(O)c3oc2c1,107% (inactive)
10,O=S(=O)(Nc1cc(Sc2nc3ccccc3s2)c(O)c2ccccc12)c1ccc2ccccc2c1,99.8% (inactive)
11,Nc1cccc(-c2ccc(COc3ccc(CC4SC(=O)NC4=O)cc3)cc2)c1 (stereo unspecified),71% (inactive)
12,COc1ccc(-c2nc(SCC(=O)Nc3nc4ccc(C)cc4s3)[nH]c(=O)c2C#N)cc1OC,103% (inactive)
13,C=C1C(=O)O[C@@H]2C3C(=C(C)CC[C@@H]12)CC1O[C@]13C (stereo partly specified),70.4% [6.75 µM] (inactive)
14,COc1cccc(CNc2c3ccccc3nc3ccccc23)c1OC,54.8% (inactive)
15,Nc1c(Cl)cc(/C=C2\C=Cc3ccccc32)cc1Cl,98.3% (inactive)
16,CSc1ccc2c3c(n(C[C@H](O)CO)c(=O)c2c1)-c1ccccc1C3=O,85.5% (inactive)
17,COc1cc(-c2ccc[nH]2)[nH]c1/C=C1\N=C(C)C(CC(=O)OCC(C)(C)C)=C1C,-81.4% (active)
18,Brc1ccc(Nc2nc(Nc3cnc4ccccc4c3)c3[nH]cnc3n2)cc1,90.3% (inactive)
19,CS(=O)(=O)Nc1cc(-c2ccc3ncnc(Nc4ccc(F)c(Cl)c4)c3c2)ccc1Cl,59.6% (inactive)
20,CSc1ccc2c3c(n(CCCn4ccnc4)c(=O)c2c1)-c1ccccc1C3=O,71% (inactive)

row,SMILES,growth
1,O=C(/C=C/c1cn(-c2ccccc2)nc1-c1ccccc1)CCC(=O)NO,92.7% (inactive)
2,O=C(/C=C/c1ccccc1)c1cccc2ccccc12,40.2% (inactive)
3,CCOC(=O)/C=C1\S/C(=N\Nc2cc(=O)[nH]c3ccc(Br)cc23)N(c2ccccc2)C1=O,89.9% (inactive)
4,CC(=O)c1ccc(-n2cc(CN3CCN(c4cc5c(cc4F)c(=O)c(C(=O)O)cn5C4CC4)CC3)nn2)cc1,96.7% (inactive)
5,CS(=O)(=O)Nc1cc(-c2ccc3ncnc(Nc4ccc(OCc5ccccn5)c(Cl)c4)c3c2)cnc1Cl,14.3% (inactive)
6,COc1ccc2c(c1)c(-c1nc(-c3ccc4ccccc4c3)cs1)cn2C,94% (inactive)
7,CCOC(=O)c1c(C)nc2ccccc2c1/C=C/c1ccc(F)cc1,83% (inactive)
8,CC1(C)N=C(N)N=C(N)N1c1ccc(S(=O)(=O)Nc2nccs2)cc1,98.5% (inactive)
9,COC(=O)c1sccc1-c1cc(O)c(C(=O)Nc2ccccc2)s1,91.6% (inactive)
10,CCOC(=O)NC(=S)n1oc(=O)c2ccccc21,105% (inactive)
11,O=C1CCC(C(=O)N/N=C/c2cc(F)ccc2F)N1 (stereo unspecified),103% (inactive)
12,COc1ccccc1/C=C/C(=O)Nc1ccc(F)cc1,99.4% (inactive)
13,COc1ccc(/C=N/Nc2c3ccccc3nc3ccccc23)cc1,103% (inactive)
14,O=[N+]([O-])c1ccccc1Sc1ccccc1[N+](=O)[O-],107% (inactive)
15,C[C@@H]1CN(c2cnc(C(=O)Nc3cc(F)cc4cccnc34)cn2)C[C@H](C)N1,41.4% (inactive)
16,CC1(C)CC[C@]23CC[C@]4(C)[C@H](CC[C@@H]5[C@@]6(C)C/C(=C/O)C(=O)C(C)(C)[C@@H]6CC[C@]54C)[C@H]2[C@H]1OC3,101% (inactive)
17,c1cc(OCCCCCOc2cccc(-c3nc4ccccc4[nH]3)c2)cc(-c2nc3ccccc3[nH]2)c1,22.9% (inactive)
18,O=CN1N=C(c2cccc(Nc3ccnc4cc(Cl)ccc34)c2)CC1c1ccc(Cl)cc1 (stereo unspecified),52.8% (inactive)
19,COc1ccc(/C=C2\c3cc(OC)c(OC)c(OC)c3CC[C@@H]2O)cc1F,39% (inactive)
